Activity calls are given as the source filed them. Rule for the calls: active = hit-call score of the fitted dose curve at least 0.9, where 1 is the maximum; inactive = score below 0.9.
Key:
[1] = read-out: Tissue Factor, F3 (gene 2152); assay: BSK_CASM3C_TissueFactor: BioMAP Diversity Plus: CASM3C Assay for Tissue Factor Biomarker Activity (AID 2283052); conditions: primary human coronary artery smooth muscle cells; actives raise or lower the signal;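 note: cell surface tissue factor protein level read by ELISA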
[2] = read-out: Interferon-gamma inducible Protein 10 (IP10), CXCL10 (gene 3627); assay: BSK_hDFCGF_IP10: BioMAP Diversity Plus: hDFCGF Assay for Interferon-gamma inducible Protein 10 (IP10) Biomarker Activity (AID 2283053); conditions: primary human foreskin fibroblasts; actives raise or lower the signal
Summary of the method: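 Primary human foreskin fibroblasts exposed to chemicals for 24 h. IP-10 measured by ELISA; changes fitted bidirectionally against DMSO baseline.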

[3] = read-out: Urokinase-type plasminogen activator receptor (uPAR), PLAUR (gene 5329); assay: BSK_CASM3C_uPAR: BioMAP Diversity Plus: CASM3C Assay for Urokinase-type plasminogen activator receptor (uPAR) Biomarker Activity (AID 2283054); conditions: primary human coronary artery smooth muscle cells; actives raise or lower the signal;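 note: cell-surface uPAR protein level quantified by ELISA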
[4] = read-out: Vascular cell adhesion molecule 1 (VCAM1), VCAM1 (gene 7412); assay: BSK_CASM3C_VCAM1: BioMAP Diversity Plus: CASM3C Assay for Vascular cell adhesion molecule 1 (VCAM1) Biomarker Activity (AID 2283055); conditions: primary human coronary artery smooth muscle cells; actives raise or lower the signal;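 note: VCAM-1 protein level quantified by ELISA on the cells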
[5] = read-out: Collagen III, COL3A1 (gene 1281); assay: BSK_hDFCGF_CollagenIII: BioMAP Diversity Plus: hDFCGF Assay for Collagen III Biomarker Activity (AID 2283056); conditions: primary human foreskin fibroblasts; actives raise or lower the signal
Summary of the method: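 ELISA read-out of collagen III from human skin fibroblast cultures sampled 24 h post-dosing. Values were derived by bidirectional fitting relative to the DMSO vehicle control.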

[6] = read-out: Epidermal growth factor receptor (EGFR), EGFR (gene 1956); assay: BSK_hDFCGF_EGFR: BioMAP Diversity Plus: hDFCGF Assay for Epidermal growth factor receptor (EGFR) Biomarker Activity (AID 2283057); conditions: primary human foreskin fibroblasts; actives raise or lower the signal
Summary of the method: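 Primary human foreskin fibroblasts (hDFCGF system), sampled 24 h after dosing; EGFR quantified by ELISA. Bidirectional fit relative to DMSO baseline; SRB total-protein staining in parallel cultures for cytotoxicity.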

[7] = read-out: Interleukin-8 (IL8), CXCL8 (gene 3576); assay: BSK_hDFCGF_IL8: BioMAP Diversity Plus: hDFCGF Assay for Interleukin-8 (IL8) Biomarker Activity (AID 2283058); conditions: primary human foreskin fibroblasts; actives raise or lower the signal
Summary of the method: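 Cells used are human skin primary fibroblasts. Chemical is added, cultures run 24 h, then IL-8 is quantified by ELISA, and gain or loss versus DMSO control is fitted in both directions.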

[8] = BSK_hDFCGF_Proliferation: Cell Proliferation Assessment in the BioMAP Diversity Plus: hDFCGF Assay (AID 2283059); conditions: primary human foreskin fibroblasts;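 note: curves fitted for both rise and fall of signal versus DMSO baseline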
Summary of the method: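 This proliferation readout used SRB total-protein staining of human foreskin fibroblasts […], normalized to DMSO with bidirectional curve fitting.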

[9] = read-out: Macrophage colony-stimulating factor (MCSF), CSF1 (gene 1435); assay: BSK_hDFCGF_MCSF: BioMAP Diversity Plus: hDFCGF Assay for Macrophage colony-stimulating factor (MCSF) Biomarker Activity (AID 2283060); conditions: primary human foreskin fibroblasts; actives raise or lower the signal
Summary of the method: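 Primary human foreskin fibroblasts dosed with chemical; 24 h later, M-CSF quantified by ELISA; curves fitted in both directions vs DMSO negative control.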

[10] = BSK_hDFCGF_SRB: Viability Assessment in the BioMAP Diversity Plus: hDFCGF Assay (AID 2283061); conditions: primary human foreskin fibroblasts;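 note: cells exposed to compound for 24 h before the read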
Summary of the method: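 Readout is SRB absorbance at 560 nm, reflecting total protein in parallel cultures of human foreskin fibroblasts harvested 24 h after chemical dosing. Activity was fitted bidirectionally relative to DMSO.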

Measured: AC50

c1ccc(Oc2ccccc2)cc1
inactive: all assays above

CCCCN(CCCC)C(=O)N(CCCC)CCCC
inactive: [6] | [7]
active: [1] 11.7 µM | [2] 11.1 µM | [3] 20 µM | [4] 12.8 µM | [5] 7.43 µM | [8] 3.96 µM | [9] 9.49 µM | [10] 10.3 µM

CC(C=O)Cc1ccc(C(C)(C)C)cc1 (stereo not given)
inactive: [2] | [5] | [7]
active: [1] 20 µM | [3] 33.7 µM | [4] 27.3 µM | [6] 32.1 µM | [8] 29.1 µM | [9] 29.5 µM | [10] 35.5 µM

CS(=O)(=O)OCCCCOS(C)(=O)=O
inactive: all assays above

COc1ccc(OC)c(N=Nc2c(O)ccc3ccccc23)c1
inactive: [1] | [3] | [6] | [7]
active: [2] 3.71 µM | [4] 20 µM | [5] 1.92 µM | [8] 10.2 µM | [9] 5.74 µM | [10] 8.26 µM

C=C(C)C(=O)OCC(CC)(COC(=O)C(=C)C)COC(=O)C(=C)C
active: [1] 8.08 µM | [2] 33.8 µM | [6] 31.7 µM | [8] 26.5 µM | [9] 23.4 µM | [10] 32.1 µM
inactive: [3] | [4] | [5] | [7]

CC(CN=Cc1ccccc1O)N=Cc1ccccc1O (stereo not given)
inactive: all assays above

C=C(C)C(=O)OCCOCCOCCOCCOC(=O)C(=C)C
inactive: all assays above

c1ccc(CCc2ccccc2)cc1
inactive: [6] | [7]
active: [1] 20 µM | [2] 34.1 µM | [3] 31.9 µM | [4] 37.6 µM | [5] 36.1 µM | [8] 13.8 µM | [9] 30.5 µM | [10] 30.3 µM

CC(=O)C1(C)CC2=C(CCCC2(C)C)CC1C (stereo not given)
active: [1] 11.6 µM | [2] 13.8 µM | [3] 12.3 µM | [4] 11.4 µM | [5] 10.5 µM | [6] 6.8 µM | [7] 31.7 µM | [8] 10.6 µM | [9] 10.9 µM | [10] 11.2 µM

CN(C)C(=S)SC(=S)N(C)C
inactive: [1] | [3] | [10]
active: [2] 35.1 µM | [4] 19.9 µM | [5] 15.2 µM | [6] 19.9 µM | [7] 39.1 µM | [8] 30.2 µM | [9] 31.4 µM

CCN(CC)C(=O)N(CC)CC
inactive: all assays above

Oc1c(Cl)cc(Cl)c(Cl)c1Cc1c(O)c(Cl)cc(Cl)c1Cl
active: [1] 1.73 µM | [2] 2.82 µM | [3] 1.97 µM | [4] 9.96 µM | [5] 4.93 µM | [7] 3.96 µM | [8] 0.113 µM | [9] 1.58 µM | [10] 5.15 µM
inactive: [6]

COc1ccc(CCN2CCC(Nc3nc4ccccc4n3Cc3ccc(F)cc3)CC2)cc1
active: [5] 5 µM | [8] 5.42 µM | [9] 7.49 µM
inactive: all other assays above

CS(=O)(=O)c1ccc(C2=C(c3ccccc3)C(=O)OC2)cc1
inactive: all assays above

C=CC(C)(O)CCC=C(C)C (stereo not given)
inactive: all assays above

IC(I)I
active: [3] 0.584 µM
inactive: all other assays above

C=C(C)[C@H]1CC=C(C)C(=O)C1
inactive: all assays above

CCCCCCCCCCCCCCCC(=O)OC/C=C(C)/C=C/C=C(C)/C=C/C1=C(C)CCCC1(C)C
active: [4] 0.0326 µM | [5] 3.97 µM | [8] 27.7 µM | [9] 24.7 µM
inactive: all other assays above

CC=Cc1ccc(OCC)c(O)c1
inactive: all assays above

CN(C)C(=O)Nc1ccc(Oc2ccc(Cl)cc2)cc1
inactive: all assays above

CN(c1nccc(=O)[nH]1)C1CCN(c2nc3ccccc3n2Cc2ccc(F)cc2)CC1
inactive: all assays above

C1=CC2C3C=CC(C3)C2C1 (stereo not given)
inactive: all assays above

Source: PubChem BioAssay (EPA / NIEHS)
